Experimental data: PubChem BioAssay (Tox21)
Unmarked numbers belong to inactive results. Results filed as inconclusive are left out. A call without a number means that no potency is given here. Active and inactive are the calls of the source. Unless noted, calls follow the shape of the dose curve; as a rule, active = well fitted curve in the direction sought with a large enough effect in the repeat runs; inconclusive = weak or mixed curves; inactive = no such curve, though single readings can be large; an effect the other way counts as inactive or inconclusive.

Tests used:
[1] = target: Estrogen receptor beta (Homo sapiens) (UniProt Q92731); test: qHTS assay to identify small molecule agonists of the estrogen receptor beta (ER-beta) signaling pathway (AID 1259377; active = well fitted activation curve with a large enough effect in the signal ratio in the repeat runs, not every such curve was filed as active; the % refers to the signal ratio)
Estrogen receptor beta (Homo sapiens), sequence (Q92731 whole entry, looked up): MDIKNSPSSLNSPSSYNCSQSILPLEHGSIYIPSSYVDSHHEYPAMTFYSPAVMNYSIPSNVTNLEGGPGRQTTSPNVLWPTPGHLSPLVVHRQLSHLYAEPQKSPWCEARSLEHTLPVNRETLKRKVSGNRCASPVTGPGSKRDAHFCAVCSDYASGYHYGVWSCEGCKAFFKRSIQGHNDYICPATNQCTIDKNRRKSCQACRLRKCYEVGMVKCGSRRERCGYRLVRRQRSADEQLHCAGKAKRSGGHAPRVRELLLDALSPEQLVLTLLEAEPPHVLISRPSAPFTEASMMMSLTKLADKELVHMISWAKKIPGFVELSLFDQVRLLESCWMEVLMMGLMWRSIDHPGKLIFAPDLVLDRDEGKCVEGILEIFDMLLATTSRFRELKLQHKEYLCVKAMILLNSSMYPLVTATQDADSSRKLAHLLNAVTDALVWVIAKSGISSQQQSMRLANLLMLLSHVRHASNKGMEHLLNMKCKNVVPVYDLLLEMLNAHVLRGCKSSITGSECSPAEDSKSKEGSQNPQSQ
Method in brief: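 Measured by fluorescence intensity from a B/G FRET beta-lactamase substrate (2 h, room temperature) in ER-beta-UAS-bla HEK293T cells treated with DMSO-dissolved compounds for 16 hr at 37C and 5% CO2.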

[2] = target: Estrogen receptor beta (Homo sapiens) (UniProt Q92731); test: qHTS assay to identify small molecule antagonists of the estrogen receptor beta (ER-beta) signaling pathway (AID 1259378; active = well fitted inhibition curve with a large enough effect in the signal ratio in the repeat runs, not every such curve was filed as active; the % refers to the signal ratio; also: potency is read from the fitted curve at half-maximal effect)
Method in brief: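 ER-beta-UAS-bla HEK293T cells in 2% charcoal-stripped FBS medium treated with compound plus 1nM final 17-beta-estradiol for 16 hr at 37C. Beta-lactamase reporter read by FRET substrate fluorescence after 2 hours at room temperature.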

[3] = qHTS assay to identify small molecule agonists of the androgen receptor (AR) signaling pathway in the presence of an antagonist - cell viability counter screen (AID 1259379); also: nearly all actives have a fitted effect of over 25% in size; also: potency is read from the fitted curve at half-maximal effect
Method in brief: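 Nilutamide-containing (3.0uM final) MDA-kb2 cultures, 3,000 cells/well, were treated with compounds across 15 concentrations. After 16 hr at 37C with no CO2, cell viability was determined by CellTiter-Fluor fluorescence in the luciferase assay wells.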

[4] = qHTS assay to identify small molecule agonists of the estrogen receptor beta (ER-beta) signaling pathway - cell viability counter screen (AID 1259380); also: nearly all actives have a fitted effect of over 30% in size; also: potency is read from the fitted curve at half-maximal effect
Method in brief: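 Steps: plate ER-beta-UAS-bla HEK293T cells, rest 6 hr; add compounds in DMSO; incubate 16 hr at 37C, 5% CO2; add FRET substrate 2 hr; add CellTiter-Glo, wait 30 min at room temperature; read luminescence.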

[5] = target: Estrogen receptor (Homo sapiens) (UniProt P03372); test: qHTS assay to identify small molecule agonists of the estrogen receptor alpha (ER-alpha) signaling pathway in the presence of an antagonist (AID 1259383; calls by dose curve; also: top concentration of the series differs between compounds; nearly all actives have a fitted effect of over 15% in size)
Estrogen receptor (Homo sapiens), sequence (P03372 whole entry, looked up): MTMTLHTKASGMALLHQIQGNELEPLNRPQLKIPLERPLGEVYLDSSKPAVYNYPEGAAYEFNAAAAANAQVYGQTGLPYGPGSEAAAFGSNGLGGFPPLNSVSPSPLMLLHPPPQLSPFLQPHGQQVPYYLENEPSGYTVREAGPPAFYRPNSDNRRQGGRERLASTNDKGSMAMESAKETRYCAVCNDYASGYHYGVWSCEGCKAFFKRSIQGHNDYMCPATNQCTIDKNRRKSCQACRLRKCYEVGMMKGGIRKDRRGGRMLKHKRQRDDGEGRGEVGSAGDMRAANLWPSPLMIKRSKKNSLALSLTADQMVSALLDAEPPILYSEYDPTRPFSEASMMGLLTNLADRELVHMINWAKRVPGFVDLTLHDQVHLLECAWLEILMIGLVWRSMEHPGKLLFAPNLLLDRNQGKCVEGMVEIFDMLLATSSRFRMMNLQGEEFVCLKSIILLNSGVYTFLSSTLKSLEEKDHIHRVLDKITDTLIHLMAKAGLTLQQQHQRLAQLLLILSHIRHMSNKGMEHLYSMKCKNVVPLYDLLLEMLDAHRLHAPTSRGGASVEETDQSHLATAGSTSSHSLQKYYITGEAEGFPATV
Method in brief: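 Readout was ERE-driven luciferase luminescence in VM7Luc4E2 cells, which express full-length ER-alpha endogenously. Compounds were tested at 15 concentrations for 22hr alongside 10.0nM ICI-182,780 (final concentration).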

[6] = target: Thyrotropin receptor (Homo sapiens) (UniProt P16473); test: qHTS assay to identify small molecule antagonists of the thyroid stimulating hormone receptor (TSHR) signaling pathway (AID 1259385; calls by dose curve; also: nearly all actives have a fitted effect of over 20% in size; also: potency is read from the fitted curve at half-maximal effect)
Thyrotropin receptor (Homo sapiens), sequence (P16473 whole entry, looked up): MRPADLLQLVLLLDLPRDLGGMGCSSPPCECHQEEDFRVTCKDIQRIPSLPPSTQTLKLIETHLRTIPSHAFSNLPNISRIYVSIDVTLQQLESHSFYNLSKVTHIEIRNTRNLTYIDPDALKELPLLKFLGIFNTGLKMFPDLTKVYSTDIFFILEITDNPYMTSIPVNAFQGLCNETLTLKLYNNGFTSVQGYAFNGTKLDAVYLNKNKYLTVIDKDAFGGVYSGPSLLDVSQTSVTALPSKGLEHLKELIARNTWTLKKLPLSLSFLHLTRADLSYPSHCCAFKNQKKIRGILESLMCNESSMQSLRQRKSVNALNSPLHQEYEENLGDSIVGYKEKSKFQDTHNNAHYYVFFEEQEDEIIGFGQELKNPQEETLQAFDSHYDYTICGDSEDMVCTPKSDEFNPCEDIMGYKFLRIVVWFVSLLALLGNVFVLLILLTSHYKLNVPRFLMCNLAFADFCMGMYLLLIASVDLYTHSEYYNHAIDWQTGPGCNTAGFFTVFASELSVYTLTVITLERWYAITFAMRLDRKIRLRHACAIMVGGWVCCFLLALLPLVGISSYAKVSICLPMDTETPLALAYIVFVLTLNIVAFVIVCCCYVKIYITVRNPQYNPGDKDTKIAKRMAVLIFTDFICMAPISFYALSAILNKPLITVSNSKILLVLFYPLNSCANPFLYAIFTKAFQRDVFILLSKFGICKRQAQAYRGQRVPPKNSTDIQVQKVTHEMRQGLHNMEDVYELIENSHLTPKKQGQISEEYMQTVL
Method in brief: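 TSHR-HEK293 cells (800/well) plated 18 h, then compounds with Ro20-1724 and TSH at 1.5 ng/mL final, 30 min at room temperature. cAMP quantified by HTRF (cAMP-d2/anti-cAMP-cryptate, 1 h); 15 concentrations in triplicate.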

[7] = qHTS assay to identify small molecule antagonists of the estrogen receptor beta (ER-beta) signaling pathway - cell viability counter screen (AID 1259382); also: nearly all actives have a fitted effect of over 55% in size; also: potency is read from the fitted curve at half-maximal effect
Method in brief: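 Viability is scored by CellTiter-Glo luminescence (30 min, room temperature) in ER-beta-UAS-bla HEK293T wells already read for reporter fluorescence. Compound exposure lasts 16 hr at 37C alongside 1nM 17-beta-estradiol in charcoal-stripped serum medium.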

[8] = qHTS assay to identify small molecule agonists or antagonists of the thyroid stimulating hormone receptor (TSHR) signaling pathway - wild type cell line counter screen (AID 1259384; calls by dose curve)
Method in brief: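 Wild-type Hek293 cells, 800/well, 18 h at 37C, then compound with Ro20-1724 for 30 min RT. cAMP by HTRF (cAMP-d2/anti-cAMP cryptate), 1 h RT, fluorescence read. 15 concentrations, triplicates.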

[9] = qHTS assay to identify small molecule agonists of the estrogen receptor alpha (ER-alpha) signaling pathway in the presence of an antagonist - cell viability counter screen (AID 1259386);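 also: cells exposed to compounds for 22 h at 37 °C before the viability read; nearly all actives have a fitted effect of over 30% in size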; also: potency is read from the fitted curve at half-maximal effect
Method in brief: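 In this counter screen, compound effects on VM7Luc4E2 viability were tested in the presence of the antagonist ICI-182,780 at 10.0nM final. Compounds were dosed at 15 concentrations, exposure lasted 22hr, and the CellTiter-Fluor signal was read.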

[10] = target: Androgen receptor (Homo sapiens) (UniProt P10275); test: qHTS assay to identify small molecule agonists of the androgen receptor (AR) signaling pathway in the presence of an antagonist (AID 1259381; calls by dose curve; also: nearly all actives have a fitted effect of over 15% in size)
Androgen receptor (Homo sapiens), sequence (P10275 whole entry, looked up): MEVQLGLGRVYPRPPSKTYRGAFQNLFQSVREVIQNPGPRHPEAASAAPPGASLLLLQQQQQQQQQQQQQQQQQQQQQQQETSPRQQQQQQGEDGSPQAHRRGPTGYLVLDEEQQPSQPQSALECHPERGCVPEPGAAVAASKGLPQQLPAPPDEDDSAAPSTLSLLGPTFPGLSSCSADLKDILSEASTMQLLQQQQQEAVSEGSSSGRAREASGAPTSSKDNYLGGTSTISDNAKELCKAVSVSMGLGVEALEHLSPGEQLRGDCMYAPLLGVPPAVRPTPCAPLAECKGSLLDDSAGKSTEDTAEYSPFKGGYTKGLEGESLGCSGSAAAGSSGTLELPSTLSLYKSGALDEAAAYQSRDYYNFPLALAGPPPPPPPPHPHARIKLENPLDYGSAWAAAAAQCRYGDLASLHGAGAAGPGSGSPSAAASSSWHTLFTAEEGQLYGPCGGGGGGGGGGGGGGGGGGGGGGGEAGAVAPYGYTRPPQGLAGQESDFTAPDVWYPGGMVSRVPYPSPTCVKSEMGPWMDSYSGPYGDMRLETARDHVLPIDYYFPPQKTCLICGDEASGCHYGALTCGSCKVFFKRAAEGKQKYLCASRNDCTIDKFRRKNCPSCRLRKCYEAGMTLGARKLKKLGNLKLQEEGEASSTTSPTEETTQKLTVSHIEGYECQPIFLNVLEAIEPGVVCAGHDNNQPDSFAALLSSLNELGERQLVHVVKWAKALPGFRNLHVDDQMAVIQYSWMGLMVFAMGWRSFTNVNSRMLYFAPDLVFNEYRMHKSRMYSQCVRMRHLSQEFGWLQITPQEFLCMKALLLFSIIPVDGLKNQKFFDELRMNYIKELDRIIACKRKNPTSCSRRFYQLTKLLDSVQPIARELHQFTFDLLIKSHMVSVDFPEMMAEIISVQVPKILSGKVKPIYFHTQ
Method in brief: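 Reporter-gene luminescence from MDA-kb2 cells exposed 16hr at 37C (0% CO2) to 15-point compound titrations with 3.0uM final nilutamide as AR antagonist.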

Row | Structure (SMILES) | Potency [1] | Potency [2] | Potency [3] | Potency [4] | Potency [5] | Potency [6] | Potency [7] | Potency [8] | Potency [9] | Potency [10]
1 | CCC[CH2][Sn]([CH2]CCC)([O]C(C)=O)[O]C(C)=O | inactive | 0.174 µM (active) | 0.978 µM (active) | 0.276 µM (active) | inactive | inactive | – | – | – | –
2 | O=[N+]([O-])c1ccc(Cl)c(Cl)c1Cl | inactive | inactive | inactive | – | inactive | – | inactive | inactive | inactive | –
3 | NC(=O)C(Cl)Cl | inactive | inactive | inactive | inactive | – | – | inactive | – | inactive | –
4 | O=Cc1ccccc1 | inactive | inactive | inactive | inactive | – | inactive | inactive | – | inactive | –
5 | CC1CN1 (centres undefined) | inactive | inactive | inactive | – | inactive | inactive | inactive | inactive | inactive | –
6 | Nc1cc(Cl)ccc1Cl | inactive | inactive | inactive | inactive | – | inactive | inactive | – | inactive | –
7 | O=C(Nc1ccc(F)cc1F)c1cccnc1Oc1cccc(C(F)(F)F)c1 | inactive | inactive | inactive | inactive | – | inactive | inactive | inactive | inactive | –
8 | CCOP(=S)(OCC)SC(CCl)N1C(=O)c2ccccc2C1=O (centres undefined) | inactive | 30.6 µM (active) | inactive | – | – | – | inactive | inactive | inactive | inactive
9 | C[N+]1(C)[C@@H]2CC[C@H]1CC(OC(=O)C(CO)c1ccccc1)C2 (some centres undefined) | inactive | inactive | inactive | – | – | inactive | inactive | – | inactive | –
10 | C#CCC1=C(C)C(OC(=O)C2C(C=C(C)C)C2(C)C)CC1=O (centres undefined) | inactive | 60.7 µM (active) | inactive | – | – | inactive | inactive | inactive | inactive | –
11 | CCCCCCC[CH2][Sn]([Cl])([Cl])[CH2]CCCCCCC | inactive | 48.5 µM (active) | inactive | – | inactive | inactive | inactive | inactive | inactive | inactive
12 | Nc1ccccc1-c1ccccc1 | inactive | inactive | inactive | – | inactive | inactive | inactive | inactive | inactive | –
13 | Brc1cccc(-c2ccccc2)c1 | inactive | inactive | inactive | – | inactive | – | inactive | – | inactive | –
14 | C#CC1(O)CCCCC1 | inactive | inactive | inactive | – | – | inactive | inactive | – | inactive | –
15 | CCC[CH2][Sn]([CH2]CCC)([CH2]CCC)[CH2]CCC | inactive | 19.3 µM (active) | 13.7 µM (active) | 27.3 µM (active) | – | inactive | 43.3 µM (active) | inactive | 17.2 µM (active) | –
16 | CNC(=O)Oc1cc(C)cc(C(C)C)c1 | inactive | inactive | inactive | – | inactive | – | inactive | – | inactive | –
17 | CCOP(=O)(OCC)Oc1cc(C)nc(C(C)C)n1 | inactive | inactive | inactive | inactive | – | inactive | inactive | inactive | inactive | –
18 | O=C(N[C@@H]1N=C(c2ccccc2F)c2cccc3c2N(CC3)C1=O)c1cc2ccccc2[nH]1 | inactive | inactive | inactive | inactive | – | inactive | inactive | – | inactive | –
19 | Oc1cc(Cl)c(Cl)c(Cl)c1Cl | inactive | 13.4 µM (active) | 59.7 µM (active) | – | inactive | inactive | inactive | inactive | – | inactive
20 | CC(C)C(Nc1ccc(C(F)(F)F)cc1Cl)C(=O)OC(C#N)c1cccc(Oc2ccccc2)c1 (centres undefined) | inactive | inactive | inactive | inactive | inactive | – | inactive | – | inactive | –
21 | CCC(C)Br (centres undefined) | inactive | inactive | inactive | inactive | – | inactive | inactive | inactive | inactive | –
22 | CSSC | inactive | inactive | inactive | – | – | inactive | inactive | inactive | inactive | –
23 | ClSC(Cl)(Cl)Cl | inactive | inactive | inactive | – | inactive | inactive | inactive | inactive | inactive | –
24 | N#Cc1ccc(N(CC(N)=O)CC(F)(F)F)cc1C(F)(F)F | inactive | inactive | inactive | – | inactive | inactive | inactive | inactive | inactive | –
25 | CCCCc1ccccc1 | inactive | inactive | inactive | – | inactive | inactive | inactive | inactive | inactive | –
26 | CC(C)Br | inactive | – | inactive | – | inactive | inactive | inactive | inactive | inactive | –
27 | CC(=O)[O][Pb]([c]1ccccc1)([c]1ccccc1)[c]1ccccc1 | – | 0.969 µM (active) | 7.7 µM (active) | 4.86 µM (active) | inactive | 24.3 µM (active) | 5.45 µM (active) | inactive | 19.3 µM (active) | inactive
28 | Cc1ccc2cc3c(ccc4ccccc43)c3c2c1CC3 | – | inactive | inactive | inactive | inactive | inactive | inactive | – | inactive | –
29 | CCCCC/C=C\C/C=C\C/C=C\C/C=C\CCCC(=O)NCC(=O)O | inactive | – | inactive | 11.9 µM (active) | inactive | – | – | – | inactive | –
30 | Oc1ccc([C@H]2CNCc3c2ccc(O)c3O)cc1O | inactive | – | – | inactive | inactive | – | inactive | – | 26.6 µM (active) | –
